Most compounds without a hit are left out; they make up all but 21% or so of the library.
NS1 inh = qHTS Assay for Inhibitors of Influenza NS1 Protein Function | Potency, µM (top dose mostly 46.1 µM) | actives 0.4% (n = 270,000) | AID 2326, 2010; calls by dose curve; also: actives are rising curves; nearly all actives have a fitted effect of over 50% in size
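Growth recovery, yeast-based: influenza A NS1 expressed in S. cerevisiae causes slow growth, and suppressors are detected by OD600. The parent strain without NS1 is used as positive control.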
CHX counter = Cycloheximide Counterscreen for Small Molecule Inhibitors of Shiga Toxin; cell reporter, cycloheximide protein synthesis inhibition counterscreen; max response, %; AID 2314, 2010; actives 12% (n = 300,000); in the data active = max response mostly above about 13%, no sharp cut-off; inactive = mostly below about 14%; also: read at 38.3 µM for the half of the compounds with a filed dose
Pf growth 96h = Primary qHTS for delayed death inhibitors of the malarial parasite plastid, 96 hour incubation; Potency, µM (highest dose often 28.7 µM), hits mostly inhibitors; AID 504834, 2011; actives 6.9% (n = 320,000); P. falciparum luciferase reporter growth, 96 h
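Erythrocytes infected with luciferase-expressing P. falciparum were dispensed at 2% hematocrit and 0.05% parasitemia (final), then incubated with compounds 96 hours at 37 C in 5% CO2. Luminescence after detection reagent addition reported growth.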
Pf growth 48h = Primary qHTS for delayed death inhibitors of the malarial parasite plastid, 48 hour incubation. P. falciparum luciferase growth in erythrocytes, 48 h. Potency, µM (series often up to 28.7 µM), actives largely listed as inhibitors. actives 5.9% (n = 310,000). AID 504832, 2011
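Parasite viability was followed by luminescence of a genomically integrated firefly luciferase. Cultures held 0.1% parasitemia at 2% hematocrit (final), incubated under 5% CO2 at 37 C.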
SARS PLP yeast = qHTS of Yeast-based Assay for SARS-CoV PLP | S. cerevisiae expressing SARS-CoV PLpro, growth rescue | Potency, µM (titrated, usually from 32.9 µM), most hits filed as activators | actives 0.19% (n = 330,000); calls by dose curve; also: nearly all actives have a fitted effect of over 55% in size
Shiga inhibitor = A qHTS for Small Molecule Inhibitors of Shiga Toxin; Vero cells, Shiga toxin protein synthesis inhibition reporter; inhibition, % at 38.7 µM; actives 9.2% (n = 290,000); AID 2315, 2010; in the data active = inhibition mostly above about 28%, no sharp cut-off; inactive = mostly below about 43%
Numbers stand for hits; – = inactive; ? = inconclusive; · = no result shown; [ ] = remark or other dose. Unless noted, calls follow the shape of the dose curve; as a rule, active = well fitted inhibition curve with a large enough effect; inconclusive = small, poorly fitted or top-dose-only effect, or another doubt; inactive = no such curve, though single readings can be large or run the other way.

SMILES	NS1 inh	CHX counter	Pf growth 96h	Pf growth 48h	SARS PLP yeast	Shiga inhibitor
CC(=O)c1ccc(-c2cc(C3C4C=CCC(C)C4C(=O)N3Cc3ccccc3)ccc2F)cc1 (stereo not given)	·	–	·	·	·	–
COc1cccc(CC(=O)Nc2cc(S(=O)(=O)N3CCOCC3)ccc2OC)c1	·	·	?	–	–	·
COc1ccc(S(=O)(=O)N2CCN(C(=S)NC3CCCCC3)CC2)cc1	–	–	–	0.928µM	–	–
O=C(Nc1ccc(NC(=O)c2ccccn2)cc1)C(=O)Nc1ccc2c(c1)OCCO2	·	–	?	–	–	–
Cc1cc(C(=O)c2cnc(/N=C/N(C)C)s2)cc(C)c1O	–	–	–	–	–	–
CCOC(=O)C1=C(C)NC(C)=C(C(=O)OCC)C1c1cccs1	–	–	9.3µM	9.3µM	–	–
COc1cc(C2CC(=O)Oc3c(C(CCN4CCOCC4)c4ccc(N(C)C)cc4)c(OC)cc(OC)c32)cc(OC)c1OC (stereo not given)	–	–	?	12µM	–	–
O=C(CSc1nnnn1-c1ccccc1)N1N=CCC1c1ccccc1 (stereo not given)	–	–	–	–	–	–
CC(=O)c1ccc(OCc2cc(C(=O)NC(C)CCn3cccn3)no2)cc1 (stereo not given)	–	65.5	–	–	–	111.1
Cc1ccc2c(c1)N(CC(=O)NCCN1CCOCC1)C(=O)CO2	–	·	·	·	·	·
COc1ccc(Cl)cc1NC(=S)NCc1ccccn1	–	–	?	–	–	–
CCOC(=O)c1nc[nH]c1C	–	–	–	·	–	–
c1cncc(CSc2ccc(-c3ccc4c(c3)OCO4)nn2)c1	·	57.1	–	–	–	98.7
Cc1ccc(N(C(=O)c2nsc(Cl)c2Cl)C(C(=O)NC2CCCC2)c2ccc(O)cc2)cc1C (stereo not given)	?	–	–	?	–	–
Nc1cccc(NP(=O)(c2ccccc2)c2ccccc2)c1	–	–	–	–	–	–
CC(=O)N1c2ccccc2C(=O)OC1c1cccnc1 (stereo not given)	–	–	–	?	–	–
COc1ccc(O[C@H]2C=C[C@@H](c3ccccc3)O[C@@H]2COC(=O)CC/C(C)=N/O[C@@H](C)c2cc(-c3c(C)cc(C)cc3C)no2)cc1	–	–	2.94µM	?	–	–
CC(C)CCNC(=O)NC(=O)COC(=O)C1CCN(S(=O)(=O)c2ccccc2F)CC1	–	–	–	–	–	–
CC(c1ccccc1)N1C(=O)OC(C)(C)C1(C)O (stereo not given)	·	·	–	–	–	·
COc1ccccc1CNc1ccccc1F	–	17	–	–	–	–
CCN(CC(=O)Nc1c(F)cccc1F)C(=O)CSc1nc(C)cc(C)n1	–	–	–	–	–	–
O=C(NCc1cccs1)C1CCC(=O)N(Cc2cccc(C(F)(F)F)c2)C1 (stereo not given)	–	39	?	?	–	–
O=c1[nH]c(CSc2ccccn2)nc2c1oc1ccccc12	–	48.7	–	–	–	91.3
Cc1ccc(S(=O)(=O)N2CCN(C(=O)CNC(=O)c3ccc(Cl)cc3)CC2)cc1	·	·	·	·	–	·
CCOP(=O)(OCC)/C(=C/N1CCCCC1)NC(=O)c1ccccc1	–	13	?	–	–	–
SMILES	NS1 inh	CHX counter	Pf growth 96h	Pf growth 48h	SARS PLP yeast	Shiga inhibitor
O=C(NCc1ccccc1)c1cc2ccccc2o1	–	22	·	–	–	–
COc1ccc([C@@H]2[C@@H]3C(=O)N(C(C)(C)C)C(=O)[C@@H]3[C@]3(Cc4ccc(Cl)cc4)C(=O)N(c4cccc(C)c4)C(=O)N23)cc1	–	–	8.3µM	?	–	–
COCC(C)n1c(C)cc(C(=O)CSc2nnc(Nc3ccccc3F)s2)c1C (stereo not given)	–	–	0.59µM	1.5µM	–	–
O=C(Nc1nnc(SCc2ccccc2)s1)c1cccs1	–	–	–	–	–	–
S=c1[nH]nc(-c2ccccc2)n1Cc1ccccc1	–	–	0.415µM	–	?	–
CCCCCCC1(C)NC(=S)N(c2ccccc2)N1 (stereo not given)	·	–	–	–	–	–
O=C(O)c1ccc(S(=O)(=O)N2CCSCC2)cc1	–	–	?	–	–	–
O=c1c2c3nc4ccccc4nc3n(-c3ccc4c(c3)OCCO4)c2ncn1C1CCCC1	–	–	·	8.3µM	–	–
Cc1ccc(S(=O)(=O)CC(=O)Nc2ccccn2)cc1	–	–	–	–	–	–
O=C(Nc1cccc2ccccc12)NC1CCCCC1O (stereo not given)	·	·	–	–	–	·
O=c1[nH][nH]c(C(F)(F)F)c1C=Nc1ccccc1Cl	–	–	–	–	–	–
Oc1ccc(Cl)cc1C1=NNC(c2cc(Br)cc3c2OCOC3)C1 (stereo not given)	–	–	–	?	–	–
O=c1[nH]c2ccccc2cc1-c1nnn(-c2ccc(F)cc2)n1	–	23.2	–	–	–	48.9
O=C(CN1CCCc2ccccc21)N1CCc2ccccc21	–	27.7	–	?	–	48.3
O=C(c1ccccc1/S(=N/S(=O)(=O)c1ccccc1)N1CCOCC1)N1CCOCC1 (stereo not given)	–	–	–	–	–	–
O=C(CCSCc1ccccc1Cl)N1CCN(c2ccccn2)CC1	–	41	–	–	–	44
O=C(O/N=C1\CCS(=O)(=O)c2sccc21)c1ccc(F)cc1	·	37	–	–	–	78
COc1cc(NC(=S)N2CCN(C)CC2)cc(OC)c1	–	–	–	–	–	·
CCOc1ncccc1C(=O)OCC(=O)c1ccc(OC)c(OC)c1	·	–	–	–	–	–
O=C(Nc1nnc(SCc2ccccc2F)s1)c1ccco1	–	–	–	–	–	–
CCC(=O)Nc1c(-c2ccccc2)c(=O)c2ccccc2n1C	–	–	–	–	–	–
FC(F)(F)c1cccc(OCCN2CCN(Cc3ccccc3)CC2)c1	–	–	10.4µM	–	–	–
CCCn1c(CN(C)Cc2ccccc2)nc2c1c(=O)n(C)c(=O)n2C	–	–	–	–	–	–
Cc1ccccc1CNC(=O)CCC(=O)N1CCOc2ccccc21	–	–	–	–	–	–
O=C(Nc1ccn(Cc2ccccc2)n1)c1ccc2c(c1)OCO2	–	24.2	–	–	–	42.1
SMILES	NS1 inh	CHX counter	Pf growth 96h	Pf growth 48h	SARS PLP yeast	Shiga inhibitor
O=C(Nc1ccc(Cl)cc1C(=O)NCC1CCCO1)c1ccco1 (stereo not given)	–	–	·	–	·	–
O=C(COC(=O)c1ccccc1NC(=O)c1ccco1)NCCC1=CCCCC1	–	30.4	·	–	–	–
Cc1cccc(/C=N\NC(=O)c2csnn2)c1	–	74	–	–	–	88
CCCC(=O)Nc1ccc(-c2csc(N/N=C\c3ccncc3)n2)cc1	–	30.9	?	8.28µM	–	–
COc1cc(C(=O)N2CCc3ccccc32)c([N+](=O)[O-])cc1OC	–	–	–	–	–	–
Cc1[nH]n(C(N)=S)c(=O)c1N=Nc1cccc([N+](=O)[O-])c1C	–	56.9	–	?	–	51.2
COc1ccc(-c2cc(C(=O)N3CCCCC3)c3ccccc3n2)cc1OC	–	–	?	?	–	–

Screens as filed in PubChem BioAssay.
